Source: the antibiotic and cytotoxicity screens of Wong et al. (2023)
In all, about 39,000 compounds went through this assay and about 3,300 (8.5%) were called active. Many of the other results were omitted from the sample, so actives are more common in it than they were.

System: HepG2
Assay: cytotoxicity call (relative viability < 0.9)
Details: 10 µM

For Cn1c(=O)c2c(nc3n2CC=NN3)n(C)c1=O, which cytotoxicity call is on record?
The cytotoxicity call was “inactive”.

How did the cytotoxicity call turn out when CC[C@@H](O)C[C@H]1CC[C@H]([C@@H](C)C(=O)O[C@@H](C)C[C@H]2CC[C@H]([C@@H](C)C(=O)O[C@@H](C)C[C@H]3CC[C@H]([C@@H](C)C(=O)O[C@@H](C)C[C@H]4CC[C@H]([C@@H](C)C(=O)O)O4)O3)O2)O1 was run?
Its cytotoxicity call is “active”.

With C[C@@H]1CN([C@@H](C)CO)C(=O)c2cccc(NS(=O)(=O)c3ccccc3)c2O[C@@H]1CN(C)Cc1ccc(-c2ccccc2)cc1 as the compound, how does the cytotoxicity call read?
The cytotoxicity call was “inactive”.

For N#Cc1ccc(CN)cc1, which cytotoxicity call is on record?
The cytotoxicity call was “inactive”.

For COCCOC(=O)N1C(=O)[C@@]2(c3cc(C#CCNC(N)=O)ccc31)[C@H](C(=O)N1CCCCCCC1)[C@H]1C(=O)O[C@H](c3ccccc3)[C@H](c3ccccc3)N1[C@@H]2c1ccccc1OCCO, which cytotoxicity call is on record?
Its cytotoxicity call is “inactive”.

Which cytotoxicity call does the source give for Cc1ccc(S(=O)(=O)N(C)C[C@H]2OCCCC[C@H](C)Oc3ccc(NS(=O)(=O)c4ccc(F)cc4)cc3C(=O)N([C@@H](C)CO)C[C@H]2C)cc1 here?
The cytotoxicity call was “inactive”.

Which cytotoxicity call does the source give for FC(F)(F)c1nc2ccccc2[nH]1 here?
Its cytotoxicity call is “inactive”.

CN1C(=O)c2cc(NC(=O)c3ccc(C(F)(F)F)cc3)ccc2OC[C@H]2O[C@H](CC(=O)NC3Cc4ccccc4C3)CC[C@@H]21 was tested. Which cytotoxicity call did it give?
The cytotoxicity call was “inactive”.

For C=CCN1C(=O)[C@@H]2[C@@H](C1=O)[C@@H]1C=C[C@@H]2C1, which cytotoxicity call is on record?
Its cytotoxicity call is “inactive”.

For CS(=O)(=O)N1CCOC[C@@]2(C1)CN(S(=O)(=O)C1CC1)CCO2, which cytotoxicity call is on record?
The cytotoxicity call was “inactive”.

How did the cytotoxicity call turn out when COc1ccc([C@H]([C@H](Cc2ccccc2)OC(C)=O)N(CC#C[C@@H](O)c2ccccc2)[C@@H](Cc2ccccc2)C(OC)OC)cc1 was run?
The cytotoxicity call was “active”.

C[C@@H]1CCCCO[C@H](CN(C)Cc2ccc(Cl)c(Cl)c2)[C@H](C)CN([C@@H](C)CO)C(=O)c2cc(NS(=O)(=O)c3ccc(Cl)cc3)ccc2O1 was tested. Which cytotoxicity call did it give?
The cytotoxicity call was “active”.

For C[C@@H]1CCCCO[C@@H](CN(C)Cc2ccc(C(F)(F)F)cc2)[C@@H](C)CN([C@H](C)CO)C(=O)c2cc(NS(=O)(=O)c3ccccc3)ccc2O1, which cytotoxicity call is on record?
The cytotoxicity call was “active”.

For C[C@H](CO)N1C[C@H](C)[C@H](CN(C)S(=O)(=O)c2ccc(F)cc2)Oc2ccc(NC(=O)Nc3ccc(C(F)(F)F)cc3)cc2C1=O, which cytotoxicity call is on record?
Its cytotoxicity call is “inactive”.

Which cytotoxicity call does the source give for COc1ccc(COC[C@@]23Oc4ccccc4[C@@H](NC(=S)N2C)[C@@H]3CO[Si](C)(C)C(C)(C)C)cc1 here?
Its cytotoxicity call is “active”.

With C[C@H](CO)N1C[C@H](C)[C@H](CN(C)S(=O)(=O)c2ccc3c(c2)OCCCO3)OCc2cn(nn2)CCCC1=O as the compound, how does the cytotoxicity call read?
Its cytotoxicity call is “inactive”.

How did the cytotoxicity call turn out when O=C(C[C@@H]1C[C@@H]2c3cc(NC(=O)Nc4ccccc4)ccc3O[C@@H]2[C@H](CO)O1)NCCN1CCCCC1 was run?
Its cytotoxicity call is “inactive”.

C[C@@H]1CCCCO[C@@H](CN(C)S(=O)(=O)c2cn(C)cn2)[C@@H](C)CN([C@H](C)CO)C(=O)c2cc(NS(=O)(=O)c3ccccc3)ccc2O1 was tested. Which cytotoxicity call did it give?
Its cytotoxicity call is “inactive”.

Which cytotoxicity call does the source give for C[C@H]1CC/C=C\[C@H]2O[C@@]34C=CCN(CCN5CCOCC5)C(=O)[C@H]3N(CCO)C(=O)[C@@H]4[C@@H]2C(=O)O1 here?
Its cytotoxicity call is “inactive”.

With C[C@H](CO)N1C[C@H](C)[C@@H](CN(C)C(=O)Cc2cccnc2)Oc2cc(-c3cncnc3)ccc2S1(=O)=O as the compound, how does the cytotoxicity call read?
Its cytotoxicity call is “inactive”.

With C[C@@H]1CCCCO[C@H](CN(C)C(=O)Nc2cccc3ccccc23)[C@@H](C)CN([C@H](C)CO)C(=O)c2cc(NS(=O)(=O)c3ccccc3)ccc2O1 as the compound, how does the cytotoxicity call read?
The cytotoxicity call was “inactive”.

How did the cytotoxicity call turn out when Cc1noc(C)c1S(=O)(=O)Nc1ccc2c(c1)CC(=O)N([C@@H](C)CO)C[C@H](C)[C@@H](CN(C)Cc1ccc(C(=O)O)cc1)O2 was run?
The cytotoxicity call was “inactive”.

Which cytotoxicity call does the source give for O=C(C1=C[C@@H](c2ccsc2)C[C@@H](OCCCCO)O1)N1CCN(Cc2ccc3c(c2)OCO3)CC1 here?
Its cytotoxicity call is “inactive”.

How did the cytotoxicity call turn out when C[C@@H]1CN([C@H](C)CO)S(=O)(=O)c2ccc(C#CCC3CCCC3)cc2O[C@H]1CN(C)C(=O)c1cnccn1 was run?
Its cytotoxicity call is “inactive”.

Which cytotoxicity call does the source give for C[C@H](CO)N1C[C@H](C)[C@H](CN(C)S(=O)(=O)c2ccc(F)cc2)OCCCC[C@H](C)Oc2ccc(NC(=O)c3ccccc3)cc2C1=O here?
The cytotoxicity call was “inactive”.

For CN(C)CCCNC(=O)C[C@@H]1CC[C@H]2[C@H](COc3ccc(NC(=O)c4cccc(F)c4)cc3C(=O)N2C)O1, which cytotoxicity call is on record?
Its cytotoxicity call is “inactive”.

For C[C@@H]1CN([C@@H](C)CO)S(=O)(=O)c2ccc(C#Cc3cccnc3)cc2O[C@@H]1CN(C)C(=O)Nc1ccc2c(c1)OCO2, which cytotoxicity call is on record?
The cytotoxicity call was “inactive”.

Which cytotoxicity call does the source give for C[C@H]1CN([C@@H](C)CO)C(=O)Cc2cc(NC(=O)CCN3CCOCC3)ccc2O[C@@H]1CN(C)Cc1ccncc1 here?
Its cytotoxicity call is “inactive”.

With Cc1noc(C)c1S(=O)(=O)Nc1cccc2c1O[C@H](CN(C)Cc1ccc(C(=O)O)cc1)[C@H](C)CN([C@H](C)CO)C2=O as the compound, how does the cytotoxicity call read?
Its cytotoxicity call is “active”.

Which cytotoxicity call does the source give for Cc1noc(C)c1S(=O)(=O)Nc1ccc2c(c1)CC(=O)N([C@H](C)CO)C[C@@H](C)[C@H](CN(C)Cc1ccc(Oc3ccccc3)cc1)O2 here?
Its cytotoxicity call is “inactive”.

For CC(C)(C)OC(=O)CC[C@]12N=C(c3ccc(OCCCO)cc3)O[C@H]1c1ccccc1CN(C(=O)c1ccccc1)C2=O, which cytotoxicity call is on record?
Its cytotoxicity call is “inactive”.

With CC(C)N1CC=C[C@@]23O[C@@H]4C=CCOC(=O)[C@@H]4[C@H]2C(=O)N(CCCCCO)[C@@H]3C1=O as the compound, how does the cytotoxicity call read?
Its cytotoxicity call is “inactive”.

With CN1CCN(C(=O)C[C@@H]2C=C[C@H](NC(=O)Nc3ccccc3F)[C@H](CO)O2)CC1 as the compound, how does the cytotoxicity call read?
Its cytotoxicity call is “inactive”.

With COCCOC(=O)N1C(=O)[C@@]2(c3cc(C#Cc4ccc(OC)cc4)ccc31)[C@H](c1ccc(O)cc1)N1[C@H](c3ccccc3)[C@H](c3ccccc3)OC(=O)[C@H]1[C@@H]2C(=O)N1CCCCCCC1 as the compound, how does the cytotoxicity call read?
The cytotoxicity call was “active”.

C[C@H]1CN([C@@H](C)CO)C(=O)Cc2cc(NC(=O)Nc3ccc(C(F)(F)F)cc3)ccc2O[C@H]1CN(C)S(C)(=O)=O was tested. Which cytotoxicity call did it give?
The cytotoxicity call was “inactive”.

C[C@H](CO)N1C[C@H](C)[C@@H](CN(C)Cc2ccc(Oc3ccccc3)cc2)Oc2c(NS(=O)(=O)c3ccc(F)cc3)cccc2C1=O was tested. Which cytotoxicity call did it give?
Its cytotoxicity call is “inactive”.

With CC(C)NC(=O)N[C@@H]1C=C[C@@H](CC(=O)NCCN2CCCC2)O[C@H]1CO as the compound, how does the cytotoxicity call read?
Its cytotoxicity call is “inactive”.

COc1ccc(CN(C)C[C@H]2OCCCC[C@@H](C)Oc3ccc(NC(=O)Nc4ccc(OC)cc4)cc3C(=O)N([C@H](C)CO)C[C@H]2C)cc1 was tested. Which cytotoxicity call did it give?
The cytotoxicity call was “active”.

With O=C(N/N=C/[C@H](O)[C@@H](O)[C@@H](O)[C@H](O)CO)c1ccccn1 as the compound, how does the cytotoxicity call read?
The cytotoxicity call was “inactive”.

How did the cytotoxicity call turn out when Cc1ccc(S(=O)(=O)Nc2ccc3c(c2)CC(=O)N([C@H](C)CO)C[C@H](C)[C@H](CN(C)S(=O)(=O)c2cccs2)O3)cc1 was run?
The cytotoxicity call was “inactive”.

For COCC#Cc1ccc2c(c1)O[C@H](CN(C)S(=O)(=O)c1ccc(C)cc1)[C@@H](C)CN([C@H](C)CO)S2(=O)=O, which cytotoxicity call is on record?
The cytotoxicity call was “inactive”.

With O=C1[C@@H]2[C@H](C(=O)N1c1ccccc1)C13COC[C@H](c4ccccc4)N1C(=O)C2(C(=O)NCCc1c[nH]c2ccccc12)O3 (some centres not stated) as the compound, how does the cytotoxicity call read?
The cytotoxicity call was “inactive”.

Which cytotoxicity call does the source give for C[C@@H]1O[C@H](O[C@H]2[C@H](OC(=O)[C@]34CCC(C)(C)C[C@@H]3C3=CC[C@@H]5[C@@]6(C)CC[C@H](O[C@@H]7O[C@@H](C)[C@H](O[C@@H]8OC[C@@H](O)[C@H](O)[C@H]8O)[C@@H](O)[C@H]7O)C(C)(C)[C@@H]6CC[C@@]5(C)[C@]3(C)C[C@@H]4O)OC[C@H](O)[C@H]2O)[C@H](O)[C@H](O)[C@H]1O[C@@H]1O[C@H](CO)[C@@H](O)[C@H](O)[C@H]1O here?
The cytotoxicity call was “inactive”.

COc1cccc(NC(=O)N[C@H]2CC[C@@H](CC(=O)N3CCOCC3)O[C@@H]2CO)c1 was tested. Which cytotoxicity call did it give?
Its cytotoxicity call is “inactive”.

For Cc1ccc(S(=O)(=O)Nc2ccc3c(c2)CC(=O)N([C@H](C)CO)C[C@@H](C)[C@H](CN(C)Cc2ccc(Cl)c(Cl)c2)O3)cc1, which cytotoxicity call is on record?
Its cytotoxicity call is “inactive”.

With CCN(CC)C(C)CN1c2ccccc2Sc2ccccc21.Cl (configuration not stated) as the compound, how does the cytotoxicity call read?
Its cytotoxicity call is “active”.

How did the cytotoxicity call turn out when C[C@@H]1CCCCO[C@@H](CN(C)C(=O)C2CCCCC2)[C@@H](C)CN([C@H](C)CO)C(=O)c2cc(NC(=O)Nc3ccc(F)cc3)ccc2O1 was run?
The cytotoxicity call was “inactive”.

With CCN1[C@H](C(=O)NCCc2cn(C)cn2)[C@@H](CO)[C@@H]2Cn3c(ccc(-c4ccncc4)c3=O)[C@@H]21 as the compound, how does the cytotoxicity call read?
The cytotoxicity call was “inactive”.

C[C@@H]1CCCCO[C@@H](CN(C)Cc2ccc(C(F)(F)F)cc2)[C@@H](C)CN([C@@H](C)CO)C(=O)c2cc(NC(=O)NC3CCCCC3)ccc2O1 was tested. Which cytotoxicity call did it give?
Its cytotoxicity call is “active”.

With CO/N=C1\C[C@]2(C[C@@H]3C[C@@H](C/C=C(\C)C[C@@H](C)/C=C/C=C4\CO[C@@H]5[C@H](O)C(C)=C[C@@H](C(=O)O3)[C@]45O)O2)O[C@H](/C(C)=C/C(C)C)[C@H]1C as the compound, how does the cytotoxicity call read?
Its cytotoxicity call is “active”.

For C[C@@H]1CCCCO[C@H](CN(C)C(=O)c2ccccc2)[C@@H](C)CN([C@H](C)CO)C(=O)c2cc(NS(=O)(=O)c3ccccc3)ccc2O1, which cytotoxicity call is on record?
Its cytotoxicity call is “inactive”.

With C[C@@H]1CCCCO[C@H](CN(C)C(=O)C2CCCCC2)[C@H](C)CN([C@H](C)CO)C(=O)c2cc(NS(=O)(=O)c3ccc(F)cc3)ccc2O1 as the compound, how does the cytotoxicity call read?
The cytotoxicity call was “inactive”.

For CCCNC(=O)N1C[C@@H](O)COC[C@@H]2O[C@@H](CC(=O)NCc3ccncn3)CC[C@H]21, which cytotoxicity call is on record?
Its cytotoxicity call is “inactive”.

CNC[C@H]1Oc2ccc(NC(=O)Cn3cnnn3)cc2CC(=O)N([C@@H](C)CO)C[C@@H]1C was tested. Which cytotoxicity call did it give?
The cytotoxicity call was “inactive”.

With C[C@@H]1CCCCO[C@@H](CN(C)C(=O)Nc2ccc(F)cc2)[C@@H](C)CN([C@H](C)CO)C(=O)c2cc(NC(=O)c3ccncc3)ccc2O1 as the compound, how does the cytotoxicity call read?
The cytotoxicity call was “inactive”.

With C[C@@H]1CN([C@H](C)CO)C(=O)c2cc(-c3cccnc3)cnc2O[C@H]1CN(C)Cc1ccc(Oc2ccccc2)cc1 as the compound, how does the cytotoxicity call read?
Its cytotoxicity call is “inactive”.

With C[C@@H]1CN([C@@H](C)CO)C(=O)c2cc(C#CC3(O)CCCC3)cnc2O[C@@H]1CN(C)S(C)(=O)=O as the compound, how does the cytotoxicity call read?
The cytotoxicity call was “inactive”.

With C[C@@H]1CN([C@@H](C)CO)C(=O)c2cc(NC(=O)Cc3ccccc3)ccc2O[C@@H](C)CCCCO[C@@H]1CN(C)C(=O)Nc1cccc2ccccc12 as the compound, how does the cytotoxicity call read?
Its cytotoxicity call is “active”.

With CO[C@@H]1CN(C)C(=O)c2ccc(NC(=O)C3CCOCC3)cc2OC[C@H](C)N(Cc2cccnc2)C[C@@H]1C as the compound, how does the cytotoxicity call read?
The cytotoxicity call was “inactive”.

C[C@@H]1CCCCO[C@H](CN(C)Cc2ccc(C(=O)O)cc2)[C@H](C)CN([C@H](C)CO)C(=O)c2cc(NS(=O)(=O)c3ccc(F)cc3)ccc2O1 was tested. Which cytotoxicity call did it give?
The cytotoxicity call was “inactive”.

C[C@@H]1CCCCO[C@H](CN(C)Cc2ccc(C(=O)O)cc2)[C@@H](C)CN([C@H](C)CO)C(=O)c2cc(NC(=O)c3ccccc3)ccc2O1 was tested. Which cytotoxicity call did it give?
The cytotoxicity call was “inactive”.

How did the cytotoxicity call turn out when C[C@@H]1CN([C@H](C)CO)C(=O)c2cccc(N(C)C)c2O[C@@H]1CN(C)S(C)(=O)=O was run?
The cytotoxicity call was “inactive”.
